Inconclusive results are not listed. Active and inactive are the calls of the source. Calls come from the whole dose curve; as a rule, active = well fitted inhibition curve with a large enough effect; inconclusive = small, poorly fitted or top-dose-only effect; inactive = flat fitted curve, though single readings scatter.
Potency is the fitted concentration of half-maximal effect.

Chain of Ferritin light chain (Equus caballus) (P02791 2-175 limits assumed): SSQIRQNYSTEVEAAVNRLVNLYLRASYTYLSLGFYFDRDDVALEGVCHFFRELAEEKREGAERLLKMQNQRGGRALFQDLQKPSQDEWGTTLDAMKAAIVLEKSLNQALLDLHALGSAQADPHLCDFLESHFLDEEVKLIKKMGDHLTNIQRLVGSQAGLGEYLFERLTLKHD

The assay concerns the target Ferritin light chain (Equus caballus) (UniProt P02791). The assay can be described thus: Confirmation Assay for Identification of Novel General Anesthetics. Note: nearly all actives have a fitted effect of over 40% in size. To be noted: apoferritin 1-aminoanthracene fluorescence displacement. The method, boiled down: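 Horse apoferritin (10 uM) pre-loaded with 1-AMA (50% saturated, PBS) exposed to compounds 10 min at room temperature; loss of 1-AMA fluorescence (380/535 nm) scaled between free and bound ligand, curves fitted with Hill equation.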
On to `COC(=O)c1ccc(/C=N/OCC(=O)NC2CCCCCCC2)cc1`, for which the Potency is 7.94 µM (active).
For `CC(=O)Nc1ccc(NCc2ccc(C)s2)cc1` the value was 17.8 µM (active); for `Nc1nnc(COc2cccc(C(F)(F)F)c2)s1`, 15.8 µM (active); for `O=C(CCc1ccccc1)Nc1cc(Cl)ccc1O`, 6.31 µM (active).
For `O=C(Cn1nc(-c2ccccc2)ccc1=O)NCc1ccc(F)cc1` the value was 6.31 µM (active); for `O=C(Nc1cccc(Cl)c1)N1CCc2ccccc2C1`, 11.2 µM (active).
For `Cc1cc(NS(=O)(=O)N(C)C)ccc1C(C)C` the value was 20 µM (active); for `CC(NC(=O)COC(=O)Cc1ccsc1)C1CC2CCC1C2` (stereo not drawn), 31.6 µM (active); for `NS(=O)(=O)c1cccnc1Nc1cccc(C(F)(F)F)c1`, 10 µM (active).
`O=C(Nc1ccc(Br)cc1)N1CCCCCC1`: the Potency is 25.1 µM (active).
As to `O=C(COC(=O)CCc1ccccc1)NC12CC3CC(CC(C3)C1)C2`, the Potency was 8.91 µM (active).
For `CC(C)(C)c1ccc(OCCC(=O)NC2=NCCS2)cc1` the value was 20 µM (active); for `O=C(CCC1CCCCC1)Nc1nncs1`, 15.8 µM (active).
For `CC1Cc2ccccc2N1C(=O)CSc1ccccc1` (stereo not drawn) the value was 14.1 µM (active); for `Cc1csc(OCC(=O)Nc2ccc(C)c(C)c2)n1`, 17.8 µM (active); for `O=C(Nc1ccc(F)c(Cl)c1)N1CCCCCC1`, 7.94 µM (active).
The same measure for `Cc1ccccc1OCC(=O)N1CCCCCCC1`: 7.94 µM (active).
In the case of `CCN1C(=O)N(c2cccc3ccccc23)C(C)=CC1(C)C`, the Potency was 14.1 µM (active).
The same measure for `CC(=O)c1cccc(NC(=O)CCC2CCCC2)c1`: 28.2 µM (active); for `O=C(Cn1sc2ccccc2c1=O)NC12CC3CC(CC(C3)C1)C2`: 15.8 µM (active); for `Cc1ccc(CC(=O)OCC(=O)NC2CCCC(C)C2C)cc1C` (stereo not drawn): 28.2 µM (active).
For `O=C(NC12CC3CC(CC(C3)C1)C2)c1ccco1` the value was 14.1 µM (active); for `O=C(OCC(=O)C12CC3CC(CC(C3)C1)C2)c1cccnc1`, 22.4 µM (active).
The same measure for `Oc1ccc(C(=S)N2CCCCC2)cc1Cl`: 17.8 µM (active); for `Cc1cccc(Nc2nc(Cl)ncc2F)c1C`: 28.2 µM (active); for `CC(Nc1ccccc1)c1cccnc1` (stereo not drawn): 15.8 µM (active).
For the molecule `Nc1nc(C23CC4CC(CC(C4)C2)C3)cs1`, the Potency was 7.94 µM (active).
The same measure for `ClC1(Cl)CC1CSc1nc2ccccc2[nH]1` (stereo not drawn): 15.8 µM (active); for `O=C(Nc1ccc(Br)cc1)N1CCCCCCC1`: 6.31 µM (active); for `O=C(Nc1cccc(Cl)c1)OCc1cnc(Cl)s1`: 31.6 µM (active).
For `O=C(COC(=O)CC1CC2CCC1C2)Nc1ccc(F)cc1` (stereo not drawn) the value was 20 µM (active); for `CC1CCCC(C)N1C(=O)CSc1nnnn1Cc1ccccc1` (stereo not drawn), 8.91 µM (active); for `O=S1(=O)CCOCCCN1Cc1ccccc1Br`, 12.6 µM (active).
For `CC1Cc2ccccc2N1C(=O)CSC1=NCCS1` (stereo not drawn) the value was 10 µM (active); for `Cc1cc(C)n(-c2ccc(C(=O)NCc3ccc4c(c3)OCO4)cc2)n1`, 15.8 µM (active).
For `CCc1ccc(NC(=S)N2CCCCCCC2)cc1`, the Potency is 14.1 µM (active).
The same measure for `Cc1cc(NS(=O)(=O)c2ccccc2)cc(Cl)c1O`: 11.2 µM (active).
For the molecule `CCc1c(O)nc(SC2CC(=O)N(c3ccccc3)C2=O)[nH]c1=O` (stereo not drawn), the Potency is 31.6 µM (active).

For the origin of these results see PubChem BioAssay AID489008 (National Center for Advancing Translational Sciences (NCATS), 2010).
